PubChem BioAssay AID1159580 (chemical genetic matrix, 2015)
About 2,000 (36%) of roughly 5,500 compounds were called active. Inconclusive results (about 18%) are left out. No stated cut-off is given here; in the data, active means normalized growth mostly below about 0.91 (no sharp cut-off); inconclusive means no clear call, values can overlap the other calls; inactive means mostly above about 0.92. This is one part of the list.

Experiment: chemical genetic growth profiling, strain panel (AID 1159580);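 further: tested at 20 µM; growth read once vehicle control cultures reached saturation at 30 °C; 1 = growth at the plate median or of vehicle wells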
Settings: S. cerevisiae deletion strains, growth OD

Measured: normalized growth

CCCCCCCCCCC/C=C\C(C)(C)/C=C\CCCC(=O)O
inactive: locus YAL040C, strain CLN3, stronger effect = lower value 1.02 | locus YCL061C, strain MRC1 (second series), stronger effect = lower value 1.04 | locus YDR150W, strain NUM1, stronger effect = lower value 1.01 | locus YDR363W, strain ESC2, stronger effect = lower value 1.04 | locus YER002W, strain NOP16, stronger effect = lower value 1.04 | locus YJR075W, strain HOC1, stronger effect = lower value 1.02 | locus YMR263W, strain SAP30, stronger effect = lower value 1.03 | locus YMR307W, strain GAS1, stronger effect = lower value 0.974 | locus YNL128W, strain TEP1, stronger effect = lower value 0.996 | locus YNL153C, strain GIM3, stronger effect = lower value 0.967 | locus YNL175C, strain NOP13, stronger effect = lower value 1.01 | locus YNL197C, strain WHI3, stronger effect = lower value 0.985 | locus YNL224C, strain SQS1, stronger effect = lower value 1 | locus YNL322C, strain KRE1, stronger effect = lower value 1.02 | locus YOR083W, strain WHI5 (second series), stronger effect = lower value 0.965 | locus YPL055C, strain LGE1, stronger effect = lower value 1.08
